These compounds were tested on PAK2. Settings: concentration: 1 μM, replicates: in singlicate; n = 1.
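Further: KINOMEscan kinase panel screen.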

Row | SMILES | %Inh
1 | Cl.c1ccc(-c2ccc3c(Nc4ccc5[nH]ccc5c4)ccnc3c2)nc1 [GW440138] | 0%
2 | O=C(Nc1ccccc1F)NC1CCN(c2ccnc(Nc3ccc(F)cc3)n2)CC1 [GSK1379800] | 0%
3 | Cc1cccc(NC(=O)Nc2ccc(Oc3ncnc4ccn(C)c34)cc2)c1 | 0%
4 | COc1cccc(C2=C(Nc3ccc(Cl)c(C(=O)O)c3)C(=O)NC2=O)c1 [SB-390769] | 28%
5 | COc1cccc(-c2ccc3c(NC(=O)C4CC4)n[nH]c3n2)c1 [SB-710903] | 0%
6 | CN1CCN(CCCNc2nccc(-c3c(-c4ccc(F)cc4)nn4cc(C(F)(F)F)ccc34)n2)CC1 [GW621581] | 7%
7 | COCCOCCOc1cc2ncc3c4ccc(C#N)cc4[nH]c3c2cc1OC | 22%
8 | O=C(Nc1cccc(-c2nn3ncccc3c2-c2ccnc(Nc3ccccc3)n2)c1)c1c(F)cccc1F [GSK198271] | 16%
9 | c1ccc(-c2n[nH]cc2Nc2ccnc3ccccc23)nc1 [GW694077] | 50%
10 | COC(=O)Nc1nc2ccc(Oc3ccc(NC(=O)Nc4cc(C(F)(F)F)ccc4F)cc3)cc2n1C.Cl [GW692089] | 0%
11 | Cn1cc(-c2ccc3c(c2)CCN3C(=O)Cc2cccc(Cl)c2)c2c(N)ncnc21 [GSK2606590] | 22%
12 | CC(C)(C)c1ccc2nccc(Nc3cccc(O)c3)c2c1 [GW856795] | 0%
13 | COc1cc(Nc2nccc(N3CCC(NC(=O)Nc4cccc(C(C)=O)c4)C3)n2)cc(OC)c1OC (stereo not shown) [GSK1379753] | 0%
14 | O=C(Nc1n[nH]c2nc(-c3ccc(O)cc3)ccc12)C1CC1 [SB-710363] | 72%
15 | c1ccc(-c2cnc3nccnn23)cc1 [AH20685] | 20%
16 | CN(C)Cc1ccc(-c2ccc3c(Nc4ccc(Oc5ccccn5)cc4)ccnc3c2)o1 [GW567148] | 0%
17 | NCCCC(NC(=O)c1cc(Br)c(-c2ccnc3[nH]ccc23)s1)c1ccccc1.O=C(O)C(F)(F)F.O=C(O)C(F)(F)F (stereo not shown) [GSK1287544] | 41%
18 | CCS(=O)(=O)c1ccc(OC)c(Nc2nccc(-c3c(-c4cccc(NC(=O)c5c(F)cccc5F)c4)nn4ncccc34)n2)c1 [GSK326180] | 0%
19 | CCn1c(-c2nonc2N)nc2c(C#CC(C)(C)O)ncc(OCCCCN)c21.O=C(O)C(F)(F)F.O=C(O)C(F)(F)F [GSK507274] | 88%

Row | SMILES | %Inh
20 | Cl.Cl.NCC(NC(=O)c1cc(-c2ccccc2)c(-c2ccnc3[nH]ccc23)s1)c1ccccc1 (stereo not shown) [GSK1321561] | 0%
21 | Clc1ccc(-c2nn3ncccc3c2-c2ccnc(Nc3ccc4c(c3)OCCO4)n2)cc1 [GW829116] | 28%
22 | Cc1ccc(C)c(NC(=O)NC2CCN(c3ccnc(Nc4ccc(F)cc4)n3)C2)c1 (stereo not shown) [GSK1379720] | 2%
23 | CN1CCN(Cc2cccc(-c3ccc4c(Nc5ccc(Oc6ccccc6)cc5)ccnc4c3)c2)CC1 [GW578342] | 0%
24 | O=C(O)C(F)(F)F.O=C(O)C(F)(F)F.O=c1[nH]ccc2nc(N[C@@H]3CCCNC3)nc(Nc3ccc(S(=O)(=O)N4CCOCC4)cc3)c12 [GSK2177277] | 99.3%
25 | COc1cc(Nc2nccc(-c3c(-c4cccc(NC(=O)c5c(F)cccc5F)c4)nn4ncccc34)n2)cc(OC)c1OC [GSK327238] | 9%
26 | O=C(NC1CCN(c2ccnc(Nc3ccc(F)cc3)n2)C1)c1cc2ccccc2s1 (stereo not shown) [GSK1379716] | 16%
27 | Cl.c1ccc(-c2ccc3c(Nc4ccc5[nH]ncc5c4)ccnc3c2)nc1 [GW440137] | 0%
28 | COc1cc(Nc2ncc3c(C)nc(-c4cc5ccccc5[nH]4)n3n2)cc(OC)c1OC [GW869516] | 22%
29 | CCCCc1nn2ncccc2c1-c1ccnc(Nc2ccc(N3CCN(C)CC3)cc2)n1 [GW684941] | 0%
30 | C[C@@H](Oc1cc(-n2cnc3cc(-c4ccnc(NCCS(C)(=O)=O)c4)ccc32)sc1C(N)=O)c1ccccc1Cl [GSK907232] | 32%
31 | O=C(Nc1cccc(-c2nn3ccccc3c2-c2ccnc(Nc3cccc(F)c3)n2)c1)c1c(F)ccc(F)c1Cl [GSK357952] | 2%
32 | CCc1ccc(-c2ccc3c(c2)-c2c(cnn2C)S(=O)(=O)N3C)cc1 | 2%
33 | O=C(Nc1cccc(-c2nn3ccccc3c2-c2ccnc(Nc3cccc(C(F)(F)F)c3)n2)c1)c1c(F)cccc1F [GSK292658] | 6%
34 | Cl.NC(=O)c1cccc(Nc2nccc(Nc3ccc(Oc4c(Cl)cccc4Cl)c(Cl)c3)n2)c1 [GW659009] | 8%
35 | COc1ccc(CNC(=O)NC2CCN(c3ccnc(Nc4ccc(F)cc4)n3)CC2)cc1 [GSK1379788] | 0%
36 | COc1ccc(Nc2nccc(NCCNC(=O)c3cc4ccccc4s3)n2)cc1 [GSK1379896] | 0%
37 | O=c1[nH]cc(-c2ccc(N3CCOCC3)cc2)c2sc(-c3cn[nH]c3)cc12 [GSK2276055] | 26%

Reference: paper PMC5540273 (PLoS ONE, 2017)
